Several values for one entry are separate records, joined by “and”; a condition that tells them apart may be missing. Equal values may be shown once. Out of some 5,500 compounds screened, about 2,000 (36%) were called active. Not shown: some 18% with an inconclusive outcome. Rule as the data show it: active = normalized growth mostly below about 0.91 (no sharp cut-off); inconclusive = no clear call, values can overlap the other calls; inactive = mostly above about 0.92. Some of the results follow.
Assay: chemical genetic growth profiling, strain panel (AID 1159580);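 also: tested at 20 µM; growth read once vehicle control cultures reached saturation at 30 °C; 1 = growth at the plate median or of vehicle wells; lower values mean less growth of the strain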
Settings: S. cerevisiae deletion strains, growth OD

Measured: normalized growth

COc1ccc(OC)c(C(O)CNC(=O)CN)c1 (stereo not given)
inactive: locus YAL021C, strain ccr4, active compounds read low 0.984 | locus YAL026C, strain drs2, active compounds read low 1 | locus YAL030W, strain snc1, active compounds read low 1.01 | locus YBL061C, strain skt5, active compounds read low 1.01 | locus YBR009C, strain hhf1, active compounds read low 1 | locus YBR021W, strain FUR4, active compounds read low 1.02 | locus YBR023C, strain chs3, active compounds read low 1 | locus YBR171W, strain sec66, active compounds read low 1.02 | locus YBR229C, strain ROT2, active compounds read low 0.961 | locus YBR231C, strain swc5, active compounds read low 1 | locus YBR279W, strain paf1, active compounds read low 1.01 | locus YCL011C, strain gbp2, active compounds read low 1.01 | locus YCL016C, strain dcc1, active compounds read low 1.01 | locus YCL029C, strain bik1, active compounds read low 0.987 | locus YCL061C, strain MRC1, active compounds read low 1.01 | locus YCL069W, strain vba3, active compounds read low 1.01 | locus YCR088W, strain abp1, active compounds read low 0.996 | locus YDL005C, strain med2, active compounds read low 1 | locus YDL035C, strain GPR1, active compounds read low 0.986 | locus YDL040C, strain nat1, active compounds read low 0.997 | locus YDL074C, strain BRE1, active compounds read low 0.962 | locus YDL101C, strain DUN1, active compounds read low 0.987 | locus YDL134C, strain PPH21, active compounds read low 1 | locus YDL185W, strain tfp1, active compounds read low 0.979 | locus YDL192W, strain arf1, active compounds read low 0.964 | locus YDR001C, strain nth1, active compounds read low 0.997 | locus YDR069C, strain doa4, active compounds read low 1 | locus YDR101C, strain arx1, active compounds read low 0.98 | locus YDR137W, strain rgp1, active compounds read low 1.01 | locus YDR150W, strain NUM1, active compounds read low 0.993 | locus YDR159W, strain sac3, active compounds read low 0.989 | locus YDR162C, strain NBP2, active compounds read low 0.983 | locus YDR195W, strain ref2 0.977 | locus YDR297W, strain sur2, active compounds read low 1 | locus YDR318W, strain mcm21, active compounds read low 0.982 | locus YDR334W, strain swr1, active compounds read low 1.01 | locus YDR335W, strain msn5, active compounds read low 1 | locus YDR388W, active compounds read low 0.983 | locus YDR392W, strain spt3, active compounds read low 1.02 | locus YDR502C, strain sam2, active compounds read low 0.981 | locus YEL003W, strain gim4, active compounds read low 0.998 | locus YEL037C, strain rad23, active compounds read low 1 | locus YEL061C, strain CIN8 (second series), active compounds read low 1.01 | locus YEL061C, strain CIN8, active compounds read low 0.979 | locus YER015W, strain faa2, active compounds read low 1.02 | locus YER016W, strain bim1, active compounds read low 1 | locus YER110C, active compounds read low 0.973 | locus YER111C, strain swi4, active compounds read low 1.01 | locus YER155C, strain BEM2 (second series), active compounds read low 1.01 | locus YER155C, strain BEM2, active compounds read low 1 | locus YER167W, strain BCK2, active compounds read low 1.01 | locus YFR010W, strain ubp6, active compounds read low 1.01 | locus YGL078C, strain dbp3, active compounds read low 0.974 | locus YGL086W, strain mad1, active compounds read low 0.979 | locus YGL167C, strain pmr1, active compounds read low 0.995 | locus YGL173C, strain kem1, active compounds read low 0.995 | locus YGL227W, strain vid30, active compounds read low 1 | locus YGL240W, strain doc1, active compounds read low 1.02 | locus YGL248W, strain PDE1, active compounds read low 0.967 | locus YGL253W, strain hxk2, active compounds read low 1.02 | locus YGR135W, strain pre9, active compounds read low 0.999 | locus YGR229C, strain SMI1, active compounds read low 0.99 | locus YGR252W, strain gcn5, active compounds read low 0.956 | locus YHR013C, strain ard1, active compounds read low 1.01 | locus YHR027C, strain rpn1, active compounds read low 0.999 | locus YHR030C, strain SLT2, active compounds read low 1 | locus YHR079C, strain IRE1 (second series), active compounds read low 0.991 | locus YHR079C, strain IRE1, active compounds read low 1.01 | locus YHR094C, strain hxt1, active compounds read low 0.978 | locus YHR129C, strain ARP1, active compounds read low 0.996 | locus YHR142W, strain chs7, active compounds read low 0.997 | locus YIL066C, strain RNR3, active compounds read low 0.969 | locus YIL073C, strain SPO22, active compounds read low 0.985 | locus YIL125W, strain kgd1, active compounds read low 0.975 | locus YIR030C, strain dcg1, active compounds read low 0.986 | locus YJL092W, strain hpr5, active compounds read low 1.01 | locus YJL095W, strain BCK1 (second series), active compounds read low 1 | locus YJL095W, strain BCK1, active compounds read low 0.975 and 1.03 | locus YJL115W, strain asf1, active compounds read low 1 | locus YJL129C, strain trk1, active compounds read low 0.999 | locus YJL134W, strain LCB3, active compounds read low 0.991 | locus YJL154C, strain vps35, active compounds read low 0.992 | locus YJL164C, strain tpk1, active compounds read low 1 | locus YJL166W, strain qcr8, active compounds read low 1 | locus YJL168C, strain set2, active compounds read low 0.976 | locus YJL187C, strain SWE1 (second series), active compounds read low 0.958 | locus YJL187C, strain SWE1, active compounds read low 1 | locus YJR043C, strain POL32, active compounds read low 0.944 | locus YJR066W, strain TOR1, active compounds read low 1 | locus YJR075W, strain HOC1, active compounds read low 0.993
